The values below come from PubChem BioAssay.

Test [1] is described as follows: inhibitors of TNFa-induced NFkB p65 translocation, primary screen, imaging, HUVEC, MLSMR starter and 10KST1 sets (AID 438;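 active = inhibition above 20% together with a positive visual image hit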;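 note: compound added about 3h40 before a 20 min TNFalpha stimulation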;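 for inhibition: signal is the nuclear over cytoplasmic p65 intensity ratio per well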). Conditions: HUVEC TNFa-induced p65 nuclear translocation; cell count: measured here: nuclei count (cytotoxicity indicator), at 2.08 µM; inhibition: at 2 µM, stronger effect = higher value, 0% TNFa-plus-vehicle, 100% no-TNFa wells.
Test [2] can be described thus: reduction of polyQ htt aggregates in cells – imaging, exon1htt(103Q)mCFP cells, high-content imaging, primary screen (AID 483;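 active = visual image review flags a hit and inhibition of aggregation exceeds 20%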;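 note: compound exposure lasted 3 days before fixation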;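 for nuclei count: percent of the per-plate median nuclei count of sample wells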). Conditions: exon1htt(103Q)mCFP cell line, aggregate imaging, at 2 µM; inhibition of aggregation: stronger effect = higher value; nuclei count: measured here: cell count, toxicity.
A short description of test [3]: endothelial E-selectin expression blockers – imaging, HUVEC, immunofluorescence, MLSMR starter and 10KST1 sets, primary screen (AID 487;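 active = visually confirmed hit in the image check and inhibition above 20%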;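 for inhibition: signal is fraction of cell area covered by stained E-selectin grains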;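 for nuclei count: 100% = median nuclei count of all wells on the same plate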). Conditions: HUVEC TNFalpha-induced E-selectin immunofluorescence imaging, at 2 µM; inhibition: stronger effect = higher value; nuclei count: measured here: cell number, toxicity.
A short description of test [4]: Primary imaging screen for DUSP6 inhibitors that restore phospho-Erk in transfected HeLa cells, chemical complementation (AID 609;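 active = compounds giving at least 50% inhibition in the cell-based MKP-3 phosphatase rescue imaging test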;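 for inhibition: phospho-Erk level distribution per well compared with pooled transfected vehicle control wells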). Conditions: HeLa MKP-3 transfected, phospho-Erk imaging KS statistic, at 10 µM, cells stimulated with TPA for 15 min.
Test [5] addresses Dual specificity protein phosphatase 6 (Homo sapiens) (UniProt Q16828). The description is as above. Conditions: HeLa MKP-3 transfected, phospho-Erk imaging KS statistic; at 10 µM; stronger effect = higher value; cells stimulated with TPA for 15 min.
Test [6] has as its target Voltage-gated potassium channel subunit beta-2 (Rattus norvegicus) (UniProt P62483). Nature of the test: inhibitors of rat Kvbeta2 reductase activity – biochemical, NADPH fluorescence, primary screen (AID 622).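 Note: slope of raw intensity against log time taken from 70 to 1610 s.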 The conditions noted are these: recombinant KvBeta, 4-cyanobenzaldehyde reduction, at 10 µM, stronger effect = higher value.
Test [7] has the same target. Nature of the test: enhancers of rat Kvbeta2 NADPH turnover – biochemical, NADPH fluorescence, primary screen (AID 623;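 active = NADPH fluorescence slope more negative than the mean of all samples by about 3 SD, 99.7% confidence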;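 note: fluorescence intensity change per second fitted from 20 to 320 s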). Conditions: Recombinant KvBeta, NADPH fluorescence decrease slope, 10 min; at 10 µM; stronger effect = lower value.
The target of test [8] is Alpha-2C adrenergic receptor (Homo sapiens) (UniProt P18825). The test can be described thus: compounds altering alpha2C-coupled GIRK flux – cell-based, HEK293 alpha2C/GIRK1/2, thallium flux, primary screen (AID 624;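 active = fluorescence slope after compound addition differing from the mean of all screened samples at 99.7% confidence, in either direction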;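 note: slope of fluorescence ratio to pre-addition baseline per second over 15 to 24 s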). Conditions: thallium flux BTC fluorescence, at 10 µM, actives lie on both sides.
Chain of Alpha-2C adrenergic receptor (Homo sapiens) (P18825 whole entry, looked up): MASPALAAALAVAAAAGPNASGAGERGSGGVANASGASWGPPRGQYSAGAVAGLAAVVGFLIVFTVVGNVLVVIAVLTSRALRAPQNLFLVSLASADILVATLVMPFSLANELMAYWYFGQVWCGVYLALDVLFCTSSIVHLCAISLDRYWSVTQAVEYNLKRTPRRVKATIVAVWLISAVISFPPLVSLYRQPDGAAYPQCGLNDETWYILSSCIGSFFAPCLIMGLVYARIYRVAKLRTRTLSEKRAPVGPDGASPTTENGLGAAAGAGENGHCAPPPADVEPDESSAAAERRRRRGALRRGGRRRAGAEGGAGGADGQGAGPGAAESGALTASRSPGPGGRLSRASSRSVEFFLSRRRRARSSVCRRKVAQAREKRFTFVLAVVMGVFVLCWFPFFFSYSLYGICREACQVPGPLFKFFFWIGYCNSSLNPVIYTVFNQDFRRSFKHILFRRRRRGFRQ
The nature of test [9]: inhibitors of larval lipid processing in zebrafish, primary screen, whole organism, PED6 fluorescence, gall bladder and intestine (AID 686;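 active = a full or partial loss of lipid-probe fluorescence in the fish gall bladder, intestine or both, judged by eye; inactive = no fluorescence loss, or compound toxic to the fish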;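 note: larvae 5 to 7 days old with five fish per well; signal comes from phospholipase A2 cleavage of quenched PED6 carried via bile; overnight exposure to compound and PED6 before scoring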). Conditions: Zebrafish larvae PED6 lipid processing, fluorescence scoring; screened at 20 µM (by protocol).
The nature of test [10]: loss of swimming-algae plug formation – whole organism, Chlamydomonas reinhardtii, WT vs cilia-less mutant, absorbance, 96-well, primary screen (AID 463189;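 active = inhibition at or above 50% relative to wild type and mutant plate controls; inactive = inhibition below 50%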;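 note: 0% = wild type cc124 cells in DMSO and 100% = ciliumless bld1 mutant cells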). The conditions noted are these: Chlamydomonas reinhardtii gravitaxis, OD600 absorbance, 2 days; at 10 µM; stronger effect = higher value.
Test [11] is described as follows: blockers of RIG-like receptor reporter activation – cell-based, Sendai virus stimulus, luciferase, 10K MLSCN set, TLR/RLR signaling modifier project, primary screen (AID 602276;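 active = inhibition at or above 50% at 10 µM; inactive = inhibition below 50%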;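 note: firefly luciferase from ISG56 promoter only with Renilla not read in this screen; 0% = Sendai virus plus DMSO and 100% = medium plus DMSO without virus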). The conditions noted are these: HEK293 RL24 IRF3 luciferase reporter, at 10 µM, stronger effect = higher value. On the technique in general: Reporter assays use an easily measured gene product as a stand-in for the process of interest.

Test [12] is described as follows: TLR3 IRF3 reporter activation blockers – cell-based, poly I:C stimulus, luciferase, 10K MLSCN set, primary screen (AID 602277;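 active = inhibition of the reporter signal at or above 50%; inactive = inhibition below 50%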). Conditions: HEK293-TLR3 RL24 IRF3 luciferase reporter, at 10 µM, stronger effect = higher value.
[13] abbreviates: measured here: cell density z-score.
The mark [14] stands for this setting: measured here: nuclear c-Myc green intensity z-score.
The mark [15] stands for this setting: measured here: nuclear pErk red intensity z-score, stronger effect = higher value.

Active and inactive are the calls of the source.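 Rule for the calls, unless noted: active = fluorescence slope higher than the sample average by over 3 SD (cut at about -0.22 in these data, passing the limit was not always enough); inactive = the rest.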

Chain of Dual specificity protein phosphatase 6 (Homo sapiens) (Q16828 whole entry, looked up): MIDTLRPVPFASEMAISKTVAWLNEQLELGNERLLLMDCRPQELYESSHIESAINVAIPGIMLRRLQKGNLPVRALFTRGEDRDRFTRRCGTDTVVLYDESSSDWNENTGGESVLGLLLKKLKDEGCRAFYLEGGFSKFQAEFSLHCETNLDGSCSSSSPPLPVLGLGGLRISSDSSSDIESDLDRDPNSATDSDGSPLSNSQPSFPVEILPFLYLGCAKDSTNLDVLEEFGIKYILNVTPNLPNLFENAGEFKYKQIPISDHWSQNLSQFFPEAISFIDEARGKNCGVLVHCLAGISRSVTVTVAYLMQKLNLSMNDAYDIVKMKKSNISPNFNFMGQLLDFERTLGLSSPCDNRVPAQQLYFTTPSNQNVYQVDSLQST
Chain of Voltage-gated potassium channel subunit beta-2 (Rattus norvegicus) (P62483 whole entry, looked up): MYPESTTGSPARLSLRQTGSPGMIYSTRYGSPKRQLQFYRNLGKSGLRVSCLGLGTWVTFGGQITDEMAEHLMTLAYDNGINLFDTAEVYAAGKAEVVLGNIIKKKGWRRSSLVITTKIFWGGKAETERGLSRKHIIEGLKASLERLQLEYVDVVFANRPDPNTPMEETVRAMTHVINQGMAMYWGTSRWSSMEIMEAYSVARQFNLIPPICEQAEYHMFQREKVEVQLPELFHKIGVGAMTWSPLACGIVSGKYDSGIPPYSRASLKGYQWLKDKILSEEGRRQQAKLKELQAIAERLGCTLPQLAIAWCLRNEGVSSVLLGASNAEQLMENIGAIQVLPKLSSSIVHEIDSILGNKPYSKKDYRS

As a reminder, the inhibition is the change of the read-out against control, counted positive when it falls. With `CC(=O)OCC(=O)[C@@]1(O)CC[C@H]2[C@@H]3CCC4=CC(=O)CC[C@]4(C)[C@H]3[C@@H](O)C[C@@]21C`, the cell count in test [1] is 652. The inhibition was 2.9% (inactive) in test [1]; -99.5% (inactive) in [3]; 10.2% (inactive) in test [5]; 17.2% (inactive) in test [10]; 2.51% (inactive) in test [11]; 28.7% (inactive) in [12]. Further, the inhibition of aggregation in [2] is -9.2% (inactive). For the same compound, the nuclei count is 82.8% in test [2] and 121% in [3]. Also, the z-score in [4] (setting [13]) is -2.38; in test [4] (setting [14]), 1.32; in [4] (setting [15]) it was 1.76. Besides, in test [6], the fluorescence slope is -0.454 (inactive). The NADPH fluorescence slope in test [7] was -5.2e-05 (inactive). For the same compound, the slope in test [8] is 0.00445 (inactive). The result in test [9] was inactive.
Consider `O=C1OC(c2ccc(O)cc2)(c2ccc(O)cc2)c2ccccc21`, for which, in [1], the cell count was determined as 608. Further, the inhibition in [1] was -5% (inactive); in [3], -50.7% (inactive); in [5], 21.2% (inactive); in [10], -5.48% (inactive); in [11], 11.5% (inactive); in [12] it was 41.9% (inactive). For the same compound, the inhibition of aggregation in [2] was 4.4% (inactive). Also, the nuclei count in [2] was 77.9%; in [3] it was 116%. The figures for the z-score in test [4] (setting [13]), in test [4] (setting [14]) and in test [4] (setting [15]) were 2.02, -0.265 and -1.6, respectively. The fluorescence slope in test [6] is -0.449 (inactive). Besides, the NADPH fluorescence slope in [7] was -6.8e-05 (inactive). For the same compound, the slope in test [8] is 0.00467 (inactive). Besides, the result in [9] was inactive.
For the compound `N=c1ncn(CC(O)CN2CCOCC2)c2nc(N3CCOCC3)[nH]c12` (stereo not given), the cell count in test [1] stood at 536. For the same compound, the inhibition in test [1] is -23.6% (inactive); in [3], -90.1% (inactive); in [5], 17.3% (inactive); in test [10], 17.5% (inactive); in test [11], -19.8% (inactive); in test [12], -9.49% (inactive). The inhibition of aggregation in test [2] is 20.3% (inactive). Also, the figures for the nuclei count in [2] and in test [3] were 88.8% and 124%, respectively. In addition, the figures for the z-score in [4] (setting [13]), in [4] (setting [14]) and in test [4] (setting [15]) were 0.636, -1.17 and 0.315, respectively. The fluorescence slope in test [6] was -0.517 (inactive). The NADPH fluorescence slope in test [7] was -2.5e-05 (inactive). The slope in [8] is 0.00808 (inactive). The result in [9] was inactive.
As for `c1cc2c(cc1C1=Nn3c(nnc3C3CCCCC3)SC1)OCO2`, the cell count in test [1] is 636. Moreover, the inhibition was -0.8% (inactive) in [1]; -52.3% (inactive) in test [3]; -6.06% (inactive) in test [5]; -5.58% (inactive) in test [10]; 25.1% (inactive) in test [11]; 31% (inactive) in test [12]. Moreover, in test [2], the inhibition of aggregation is 5.8% (inactive). The nuclei count is 31.9% in test [2] and 113% in [3]. The z-score in test [4] (setting [13]) was -0.24; in test [4] (setting [14]), 0.613; in test [4] (setting [15]) it was -0.0709. In [6], the fluorescence slope is -0.481 (inactive). Moreover, the NADPH fluorescence slope in test [7] was -8.1e-05 (inactive). Further, the slope in test [8] was 0.00571 (inactive). Further, the compound was classed as inactive in [9].
For the compound `COC(=O)c1cc(S(=O)(=O)N2CCOCC2)c(N2CCOCC2)cc1N1CCOCC1`, the cell count in test [1] is 427. Besides, the inhibition in test [1] is -5.9% (inactive); in test [3], -21.7% (inactive); in test [5], -1.75% (inactive); in [10], 23.9% (inactive); in test [11], 4.03% (inactive); in test [12], 11% (inactive). In addition, the inhibition of aggregation in [2] was 5% (inactive). Further, the figures for the nuclei count in test [2] and in test [3] were 118% and 129%, respectively. In addition, the z-score is -1.77 in test [4] (setting [13]), -0.115 in test [4] (setting [14]) and 0.265 in [4] (setting [15]). In addition, in test [6], the fluorescence slope is -0.409 (inactive). In addition, in test [7], the NADPH fluorescence slope is -0.000135 (inactive). Further, the slope in test [8] was 0.00461 (inactive). Moreover, in test [9], the call was inactive.
